Screening data from PubChem.
DRD3 agonist = qHTS of D3 Dopamine Receptor Agonist: qHTS; D(3) dopamine receptor (Homo sapiens), P35462; 0.58% of 410,000 active; max activation, %; D3R DiscoveRx beta-arrestin cells, luminescence, 90 min; AID 652048, 2013; in the data active = max activation above about 30%; note: 0% is about no effect
Target sequence (P35462 whole entry, looked up): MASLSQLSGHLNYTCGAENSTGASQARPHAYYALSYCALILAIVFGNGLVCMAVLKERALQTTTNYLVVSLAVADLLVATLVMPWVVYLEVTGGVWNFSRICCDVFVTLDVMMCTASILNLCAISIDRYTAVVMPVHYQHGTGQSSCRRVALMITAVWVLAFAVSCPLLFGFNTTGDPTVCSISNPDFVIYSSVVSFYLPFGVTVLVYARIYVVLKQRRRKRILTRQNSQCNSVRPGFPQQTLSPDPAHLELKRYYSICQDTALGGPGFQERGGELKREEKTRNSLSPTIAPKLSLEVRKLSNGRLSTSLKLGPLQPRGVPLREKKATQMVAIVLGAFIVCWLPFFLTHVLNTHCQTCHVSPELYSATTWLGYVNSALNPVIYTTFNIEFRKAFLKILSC
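Cells at 1500/well, incubated overnight, then treated with pinned compounds (dopamine as control) for 90 min at 37 degrees C. DiscoveRx reagent added for 30 - 60 minutes at room temperature; luminescence read.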
SW480 rerep = A quantitative high throughput screen for small molecules that induce DNA re-replication in SW480 colon adenocarcinoma cells. SW480 DNA re-replication, Hoechst DNA content imaging, 48 h. AID 624297, 2012. 1.8% of 340,000 active. Potency, µM (highest dose often 46.1 µM), for the others: at the highest dose re-replication activation, most hits filed as activators; note: potency is the fitted concentration of half-maximal effect; % of control where 0% means no effect; nearly all actives have a fitted effect of over 55% in size
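First, 250 cells per well were seeded. Next, compound or vehicle (23 nL) was pinned in, plates sat 48 hr at 37 C. Finally Hoechst was added for 40 min before fluorescence scanning.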
MCF10A rereplic = A quantitative high throughput screen for small molecules that induce DNA re-replication in MCF 10a normal breast cells; MCF 10A DNA re-replication, Hoechst nuclear intensity, 48 h; Potency, µM (doses to about 46.1 µM), for inactives: at the highest dose activity, positive = re-replication, hits mostly activators; 2.9% of 350,000 active; note: potency is the fitted concentration of half-maximal effect; % of control where 0% means no effect; nearly all actives have a fitted effect of over 50% in size
KB-V1 MDR tox = qHTS assay for MDR1-selective chemotherapeutics: Primary screen using the drug-selected MDR subline cells KB-V1; 3.4% of 400,000 active; KB-V1 MDR cells viability, CellTiter-Glo, 72 h; Potency, µM (doses to about 46.1 µM), most hits filed as cytotoxic; AID 1347076, 2019; note: potency is the fitted concentration of half-maximal effect; % is set by controls: 0 for no effect and ±100 for the full control effect; nearly all actives have a fitted effect of over 60% in size
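Luminescent ATP read-out (CellTiter-Glo, 10 min) measures survival of drug-selected KB-V1 MDR cells after 72 h, 37 degrees C compound exposure. Medium: phenol-red-free DMEM, 10% FBS. Values from fitted concentration-response curves.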
DRD3 antagonist = qHTS of D3 Dopamine Receptor Antagonist: qHTS. D3R cells, DiscoveRx beta-arrestin luminescence, antagonist mode; hits give low values. AID 652054, 2013. max response, negative = inhibition, %. D(3) dopamine receptor (Homo sapiens), P35462. 2.5% of 360,000 active; in the data active = max response below about -50%; inconclusive = no clear call, values can overlap the other calls; note: % is set by controls: 0 for no effect and ±100 for the full control effect
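Cells plated overnight at 1500 cells/well, then exposed to library compounds with dopamine controls for 90 minutes at 37 degrees C. DiscoveRx reagent added for 30–60 minutes at room temperature; luminescence read, quantitative HTS format.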
KB-3-1 cytotox = qHTS assay for MDR1-selective chemotherapeutics: Primary screen using the parental adenocarcinoma cell KB-3-1. KB-3-1 viability, CellTiter-Glo ATP luminescence, 72 h. Potency, µM (top dose mostly 46.1 µM), hits mostly cytotoxic. 1.4% of 400,000 active; note: potency is the fitted concentration of half-maximal effect; % is set by controls: 0 for no effect and ±100 for the full control effect; nearly all actives have a fitted effect of over 60% in size
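KB-3-1 cells, DMEM (no phenol red) + 10% FBS; compound by pin transfer, 72 h, 37 °C. Readout: CellTiter-Glo luminescence after 10 min. Data normalized, curve-fitted.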
Numbers without * were called inactive; i = inactive; ? = inconclusive; · = not tested or not shown; ! = a repeat was not active; [ ] = dose if it differs, or a comment. A selection: hits, their analogues and other compounds. The true share with any hit is near 8.9%. Unless noted, calls come from the whole dose curve; as a rule, active = well fitted curve in the direction sought with a large enough effect; inconclusive = small, poorly fitted or top-dose-only effect, or another doubt; inactive = no such curve, though single readings can be large; an effect the other way counts as inactive or inconclusive.

SMILES	DRD3 agonist	SW480 rerep	MCF10A rereplic	KB-V1 MDR tox	DRD3 antagonist	KB-3-1 cytotox
Cc1cc(Cl)ccc1NC(=O)Cn1nnc2sc(-c3ccccc3)cc2c1=O	-5.4	·	·	i	·	i
O=C(CCCc1nc(-c2ccc(Cl)cc2)no1)NCC1CCCO1 (stereo not drawn)	34.0*	-16.7%	15.9%	13µM*	6.6	10.3µM*
C=CCn1c(SCC(=O)NNC(=S)Nc2ccccc2)nnc1-c1ccccc1	3.3	33.3%	5.4%	i	-4.0	i
Cc1cc(C)cc(OCCCn2c(-c3ccc(Cl)cc3)nc3ccccc3c2=O)c1	-8.3	·	·	i	·	i
OC(CN1C=CCc2ccccc21)c1ccc(Cl)cc1Cl (stereo not drawn)	·	·	·	?	·	i
Cc1ccccc1C(=O)NCC(c1cccnc1)N1CCc2ccccc21 (stereo not drawn)	-5.7	·	·	i	·	i
Cn1c(Oc2ccc(Cl)cc2)c(C=O)c2ccccc21	-4.0	-1.0%[9.22 µM]	?	?	-20.3	20.6µM*
O=C(CCc1ccccc1)NNC(=S)NCc1ccc(Cl)cc1	4.5	-3.0%	13.5%	i	15.1	i
Cc1nc(SCC(=O)c2cc3ccccc3oc2=O)c(C#N)c(-c2ccccc2)c1C(=O)Nc1ccccc1	-3.3	7.31µM*	?	?	5.3	i
CCOC(=S)SCC(=O)N1CCc2cc(OC)ccc2C1C1C(=O)CCCC1=O (stereo not drawn)	2.3	10.3µM*	?	?	-10.2	?
O=C(C1CCC(C(=O)N2CCc3ccccc32)CC1)N1CCc2ccccc21 (stereo not drawn)	-10.1	-6.1%	0.8%	i	-59.0*	i
O=C(NCCC1=CCCCC1)C(=O)NCC(c1ccco1)N1CCN(c2ccccc2)CC1 (stereo not drawn)	-10.3	?	?	?	?	i
O=C1C(C2=NC(c3ccccn3)C3C(=O)N(c4ccc(OC(F)(F)F)cc4)C(=O)C23)=C(O)c2ccccc21 (stereo not drawn)	-16.4	-7.7%	?	i	-17.1	4.61µM*
COc1ccc(CNC(=O)C(=O)NCCC2CCCCN2S(=O)(=O)c2ccccc2)cc1 (stereo not drawn)	1.3	-1.3%	10.3%	i	10.8	i
Cc1cc(C)c2sc(N(Cc3cccnc3)C(=O)CCOc3ccccc3)nc2c1	-4.1	·	·	i	·	i
Cc1ccc(C(=O)Nc2nnc(S(=O)(=O)N(C)Cc3ccc(Cl)cc3)s2)cc1	-2.7	·	·	i	·	i
Cc1ccc(-c2noc(CCC(=O)NC3CCCC3)n2)cc1	15.0	-22.7%	3.6%	i	18.2	i
CC(=O)c1ccc(OCC(=O)N(C2CCCCC2)C2CCS(=O)(=O)C2)cc1 (stereo not drawn)	7.3	-9.2%	4.4%	i	24.6	i
CCC(C)Sc1ccc(-c2nc3ccc(Cl)cn3c2NCc2ccccc2)cc1 (stereo not drawn)	-0.4	15.3%	11.6µM*	i	1.9	i
Cc1c(Cl)cccc1NC(=O)c1cc2sccc2n1Cc1ccc(F)cc1	10.5	·	·	i	·	i
CCNC(=S)N1N=C2c3ccccc3CCC2C1c1ccc(F)cc1 (stereo not drawn)	25.6	28.8%	6.51µM*	20.6µM*	15.4	?
Fc1ccc(Nc2nc(N3CCOCC3)nc(N3CCOCC3)n2)cc1	-7.5	12.7%	-0.9%	i	-27.0	i
Nc1ncnc2c1ncn2[C@@H]1O[C@H](CO)[C@@H](O)[C@H]1O	-15.5	8.3%	-3.8%	i	-16.1	i
OCCCN=C1CCCc2c1[nH]c1ccc(Cl)cc21	0.3	-2.1%	?	1.46µM*	-1.0	9.2µM*
N#Cc1c2n(c3c(=O)n(Cc4ccccc4Cl)cnc13)CCCCC2	-10.7	-1.1%	11.6µM*	i	?	?
SMILES	DRD3 agonist	SW480 rerep	MCF10A rereplic	KB-V1 MDR tox	DRD3 antagonist	KB-3-1 cytotox
Cc1ccc(S(=O)(=O)Nc2c(NC3CCCCC3)c3ccccc3oc2=O)cc1	-15.9	?	10.6%	i	13.0	?
Cc1cc(S(=O)(=O)N2CCC(N3CCCCC3)CC2)ccc1-n1cnnn1	-10.8	1.0%	0.3%	i	11.0	i
C/C(=N\NC(=S)Nc1ccc(F)cc1)c1ccc2c(c1)OCCO2	8.2	?	5.8µM*	11.6µM*	?	?
COc1ccccc1C(=O)Nc1ccc(-c2cc(C(F)(F)F)nn2-c2ccccc2)cc1	-8.9	·	·	·	·	·
CCOC(=O)c1c(C)oc2c1c(C=NCc1ccccn1)c(O)c1ccccc12	0.0	?	11.6µM*	?	-104.9*	?
Cc1c(Cc2ccccc2)sc(NC(=O)/C=C/c2cccc3ccccc23)c1C(N)=O	1.9	?	2.31µM*	?	-11.2	9.2µM*
COC(=O)c1cc(NC(=O)Nc2cccc(Cl)c2)ccc1Cl	-10.1	0.1%	-1.7%	23.1µM*	-15.8	i
Cc1cccc(NC(=O)C(Cc2ccccc2)n2cccc2)c1 (stereo not drawn)	-8.9	0.3%	-1.5%	i	19.1	i
Cc1ccc(C(=O)CN2CCN(c3ccccn3)CC2)c(C)c1	47.6*	10.3%	2.0%	i	11.3	i
COc1ccc(CCNC(=O)Cn2nc(C)n3c(cc4occc43)c2=O)cc1OC	0.0	·	·	i	·	i
C=CCn1c(SCC(=O)c2ccccc2)nnc1-c1ccc2c(c1)OCO2	-2.0	?	?	20.6µM*	30.1	i
Cc1ccc(/C=C/c2onc(C)c2S(=O)(=O)N2CCC(C(=O)NCc3ccc(OC(C)C)cc3)CC2)cc1	-5.8	·	·	·	·	·
CCN(CC)c1ccc(/C=N/N2CCN(Cc3ccc(Cl)cc3)CC2)c(O)c1	-2.6	-7.3%	14.6%	i	-9.9	i
CSc1nc2sc3c(c2c(=O)n1-c1ccc(F)c(Cl)c1)CCN(C(C)=O)C3	2.5	·	·	i	·	i
COC(=O)c1ccc(NC(=O)COc2ccc(S(=O)(=O)N3CCCCC3)cc2)cc1	-5.3	1.2%	0.3%	5.17µM*	-14.4	i
CCN(C(=O)c1cc2c(=O)n3cccc(C)c3nc2n1CCCOC)C1CCCCC1	0.7	29.1µM*	18.4µM*	?	2.4	i
Cc1ccc2c(c1)cc1c(=O)n(CC(=O)NCc3ccco3)nc(C)n12	3.4	·	·	·	·	·
CC1(C)CC(=O)C(C=NCCN2CCN(CCCCS(=O)(=O)O)CC2)=C(O)C1	0.2	-1.5%	0.4%	i	-10.6	i
OC[C@H](S)CS	·	16.5%	9.44µM*	i	·	?
NC1(C(=O)O)CSSC1	2.9	?	10.3µM*	6.51µM*	-2.8	?
